Laboratory results: PubChem BioAssay AID686978 (National Center for Advancing Translational Sciences (NCATS), 2013)
Out of some 420,000 compounds screened, about 64,000 (15%) were called active. Inconclusive results (about 27%) are left out. Calls follow the shape of the dose curve; as a rule, active = well fitted inhibition curve with a large enough effect; inconclusive = small, poorly fitted or top-dose-only effect; inactive = flat fitted curve, though single readings scatter. Not all results are given here. Where a call stands in place of a potency, no number is given.

Experiment: qHTS for Inhibitors of human tyrosyl-DNA phosphodiesterase 1 (TDP1): qHTS in cells in absence of CPT; also: nearly all actives have a fitted effect of over 55% in size
Conditions: DT40 Tdp1-/- hTDP1 cells, no CPT, ATP luminescence, 48 h; activity change, negative = growth inhibition: at 46.2 µM (top of the series)
In short: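 Stably hTDP1-transfected Tdp1-null chicken DT40 cells were treated with library compounds minus camptothecin and grown for at least 48 hr at 37 °C, after which cellular ATP was quantified by luminescence.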
Potency is read from the fitted curve at half-maximal effect.

Compound | Potency
CCOc1ccc(C(C)NC(=O)CN2C(=O)NC3(CCCCC3)C2=O)cc1OCC (centres undefined) | inactive
S=C(Nc1ccc(Br)cc1Cl)NC1CCN(Cc2ccccc2)CC1 | 7.31 µM (active)
O=C(O)Cc1ccc(NC(=O)Nc2cccc3ccccc23)cc1 | inactive
CSc1nnc(SCc2nc3sc(C(=O)O)c(C)c3c(=O)[nH]2)s1 | inactive
COc1ccc(NC(=O)CSc2nnnn2-c2cccc(OC)c2)cc1 | inactive
CNS(=O)(=O)c1ccc(N2CCCC2=O)c([N+](=O)[O-])c1 | inactive
O=C1CCC(C(=O)OCC(=O)Nc2ccc(OC(F)F)cc2)=NN1 | inactive
CC(Oc1ccccc1)C(=O)Nc1c2c(nn1-c1ccccc1)CS(=O)C2 (centres undefined) | inactive
CN(C)CCN(C(=O)CN1C(=O)c2ccccc2C1=O)c1nc2cc3c(cc2s1)OCCO3 | inactive
O=C(CCN1C(=O)[C@H]2CC=CC[C@H]2C1=O)NCc1nc(-c2ccccc2)no1 | inactive
COCC(C)n1c(SCc2ccc(C(=O)OC)o2)nc2ccccc2c1=O (centres undefined) | 8.2 µM (active)
CCOC(=O)C1=C(C)NC(SC)=NC1c1ccccc1 (centres undefined) | inactive
O=C(C1CCCN(S(=O)(=O)c2ccccc2)C1)N1CCN(c2ccc(F)cc2)CC1 (centres undefined) | 11.6 µM (active)
COC(=O)Cc1ccc(OCC(=O)Nc2ccc(OC(F)(F)F)cc2)cc1 | inactive
COc1ccc(CNS(=O)(=O)c2cc(-c3cc(C)no3)ccc2C(C)C)cc1 | 0.731 µM (active)
Cc1cc(C)cc(NC(=O)Cn2c(=O)c3ccccc3n3nncc23)c1 | inactive
COc1ccc(N2CCN(c3cc(C)nc4nncn34)CC2)cc1 | 16.4 µM (active)
Cn1c(SCC(=O)Nc2ccc(N3CCOCC3)cc2)nnc1C(F)(F)F | inactive
O=C(COC(=O)c1ccccc1)Nc1cccc(S(=O)(=O)N2CCOCC2)c1 | inactive
Cc1[nH]c2ccccc2c1SCC(=O)Nc1nccs1 | inactive
COc1ccc(N2CCN(S(=O)(=O)c3ccc4c(c3)N(C(C)=O)CCO4)CC2)cc1 | inactive
O=C(Nc1ccc2oc(-c3ccc(O)c(Br)c3)nc2c1)c1cc2ccccc2o1 | inactive

Compound | Potency
COc1cc(F)c(C2=CC(=O)CC(C)(C)C2)cc1F | inactive
CSc1ccccc1NC(=O)CCS(=O)(=O)c1nc(-c2cccs2)cc(C(F)(F)F)n1 | 11.6 µM (active)
CCCC(NC(=O)c1ccco1)c1nc2ccccc2[nH]1 (centres undefined) | inactive
Cc1nc2nc[nH]n2c(=O)c1NC(=O)c1cccc(OCC(C)C)c1 | inactive
CCOc1ccc(S(=O)(=O)NCCC(=O)NCC2CCCO2)cc1 (centres undefined) | inactive
CCN(CC)CC(=O)c1c[nH]c2ccc(OC)cc12 | inactive
Cc1nn(-c2ccc(N3CCCCC3)nn2)c(C)c1CCC(=O)NCc1ccccc1F | inactive
CSc1sc(C(=O)NNC(=O)c2ccc(Cl)cc2)c2c1C=CCC2 | inactive
CC1(C)C/C(=C(/C#N)C(N)=O)CCO1 | inactive
CC(=O)Nc1ccc(NC(=O)CCN2C(=O)C3CC=CCC3C2=O)cc1 (centres undefined) | inactive
N#Cc1cccc(-c2ccc3ncnc(NCc4cccs4)c3c2)c1 | 23.1 µM (active)
O=C(O)C(NS(=O)(=O)c1cccc2nsnc12)c1ccccc1 (centres undefined) | inactive
CC1CCN(c2ccc(C(=O)Nc3nnc(C4CC4)s3)cc2[N+](=O)[O-])CC1 | inactive
Clc1ccc2nc(-c3ccccc3)nc(C(Cl)Cl)c2c1 | 0.366 µM (active)
O=C(CC(NCc1cccnc1)C(=O)O)Nc1ccc(O)cc1 (centres undefined) | inactive
Cc1occc1-c1nnc(SCC(=O)NC2(C#N)CCCC2)n1C | inactive
COc1ccc(C(C(=O)NCc2ccccc2)n2c(=O)c(-c3ccccc3)nc3ccccc32)cc1 (centres undefined) | 16.4 µM (active)
Cc1ccc(NC(=O)NC(=O)N(C2CCCCC2)S(=O)(=O)c2ccccc2)cc1 | inactive
CCS(=O)(=O)N1CCCC(C(=O)NCCCN(C)Cc2ccccc2)C1 (centres undefined) | inactive
N#Cc1c2c(c(-c3ccccc3)[nH]c1=O)CCCC2 | inactive
Cc1ccn2c(=O)nc(SCC(=O)NCc3ccc4c(c3)OCO4)nc2c1 | inactive
O=C(Nc1nnc(CCN2CCCCC2)s1)c1cccc(Cl)c1 | inactive

Compound | Potency
Cc1noc(NS(=O)(=O)c2ccc(NC(=O)c3oc4ccc(F)cc4c3C)cc2)c1C | inactive
CN(C)c1ccc(CSc2ccccc2)cc1 | inactive
COc1cc(NC(=O)C2CC(c3ccccc3O)=NO2)c(OC)cc1Cl (centres undefined) | inactive
COCCCn1c(SCC(=O)NC2CCCC2)nnc1-c1ccccc1 | inactive
C=CCn1cnc2scc(-c3ccccc3)c2c1=O | inactive
O=C(CN1CCN(c2ccccn2)CC1)NC1CCCCC1 | inactive
CCCNC(=O)C1(C)CCN(C(=O)c2ccccc2OC(F)(F)F)C1 (centres undefined) | inactive
Cc1ccc2c(c1)N(CC(=O)N1CCCC(C)C1)C(=O)CO2 (centres undefined) | inactive
CCOCC(=O)Nc1ncc(S(=O)(=O)c2ccc([N+](=O)[O-])cc2)s1 | inactive
CCCN(CCC)C(=O)C1c2ccccc2Oc2ccccc21 | 25.9 µM (active)
CC(=O)c1ccc(NC(=O)CSc2c(C(C)C)cnc3c2c(=O)n(C)c(=O)n3C)cc1 | 14.6 µM (active)
O=C(O)CN(Cc1ccco1)S(=O)(=O)c1ccc(F)cc1 | inactive
O=C(CC1SCCNC1=O)Nc1ccc(Cl)c(Cl)c1 (centres undefined) | inactive
O=C(NCc1cccnc1)C(=O)Nc1nc(-c2ccccc2)cs1 | inactive
Cc1cccc(N2CCN(c3c(CN4CCCC4)c(=O)oc4ccccc34)CC2)c1C | inactive
COc1ccc(NC(=O)c2cc(-c3cc(OC)c(OC)c(OC)c3)nc3ccccc23)c(OC)c1 | 8.2 µM (active)
O=C(NC1CCCCC1)C1CCCN(S(=O)(=O)c2cccs2)C1 (centres undefined) | inactive
COc1cccc(NC(=O)NCCN2CCCCC2)c1 | inactive
CCCS(=O)(=O)N1CCC(C(=O)NCCc2ccc(OC)c(OC)c2)CC1 | inactive
C=CCSc1nc2c(c(=O)[nH]1)C(C(C)C)C(C#N)=C(N)O2 (centres undefined) | inactive
